Consider 19 compounds from publication PMC11062922 (Nature Chemical Biology, 2023).

What all share (design): species or system human, MV4-11 + K-562 + COLO205 + SK-N-BE2 + OVCAR-8
The subject of assay [1] is ABL1. Conditions: read-out: apparent Kd, compound concentrations: 100 nM and 1000 nM (sheet 'Samples'), n = 1.
The subject of assay [2] is ABL2. Conditions: read-out: apparent Kd, n = 1.
The subject of assay [3] is IRAK3. As to conditions: read-out: apparent Kd, n = 1.
For assay [4], the system named is MAP3K11. Conditions: read-out: apparent Kd, n = 1.
For assay [5], the system named is MAPK14. Conditions: read-out: apparent Kd, compound concentrations: 100 nM and 1000 nM (sheet 'Samples'), n = 1.
Assay [6] has as its system AURKB. Conditions: read-out: apparent Kd, n = 1.
Assay [7] has as its system BTK. Conditions: read-out: apparent Kd; compound concentrations: 100 nM and 1000 nM (sheet 'Samples'), CATDS: 1.93862363831281E-2; n = 1.
Assay [8] deals with CDC42BPB. As to conditions: read-out: apparent Kd, n = 1.
The subject of assay [9] is EPHB1. As to conditions: read-out: apparent Kd, n = 1.
Assay [10] relates to LCK. As to conditions: read-out: apparent Kd; compound concentrations: 100 nM and 1000 nM (sheet 'Samples'), CATDS: 1.1469376819807401E-2; n = 1.
The test system of assay [11] is NUAK2. Conditions: read-out: apparent Kd, n = 1.
Assay [12] relates to PAK6. Conditions: read-out: apparent Kd, n = 1.
Assay [13] deals with RPS6KB1. Conditions: read-out: apparent Kd, n = 1.
In assay [14] the test system is CIT. As to conditions: read-out: apparent Kd, n = 1.
The subject of assay [15] is PIK3CD. As to conditions: read-out: apparent Kd, n = 1.
Assay [16] concerns CDK2. As to conditions: read-out: apparent Kd, compound concentrations: 100 nM and 1000 nM (sheet 'Samples'), n = 1.
Assay [17] concerns MARK2. Conditions: read-out: apparent Kd, n = 1.
Assay [18] relates to PRKCA. Conditions: read-out: apparent Kd, n = 1.
Assay [19] has as its system RPS6KA3. As to conditions: read-out: apparent Kd, compound concentrations: 100 nM and 1000 nM (sheet 'Samples'), n = 1.
Assay [20] concerns PKN2. Conditions: read-out: apparent Kd, n = 1.
The mark [21] stands for this setting: compound concentrations:100 nM and 1000 nM (sheet 'Samples').

Read-outs that look alike come from different tables or passages of the source.

Take `Cc1ccc(Nc2ccnc(Nc3ccc4c(c3)CS(=O)(=O)C4)n2)cc1O.Cl` [GW579362A]: the potency estimated from few doses in [1] (CATDS: 2.9223994432995299E-2) is 1330 nM; in assay [2] (compound concentrations: 100 nM and 1000 nM (sheet 'Samples'), CATDS: 4.4791805431594098E-2) it was 448 nM; in assay [3] (compound concentrations: 100 nM and 1000 nM (sheet 'Samples'), CATDS: 4.4859937900589397E-2), 446 nM; in assay [4] (compound concentrations: 100 nM and 1000 nM (sheet 'Samples'), CATDS: 2.6959638591647499E-2), 1770 nM; in assay [5] (CATDS: 2.9505107428945899E-2) it was 1290 nM.
Take `CN(c1ccc(NC(=O)Nc2cccc(Cl)c2)cc1)c1ccnc(N)n1.Cl` [GW830707A]: the potency estimated from few doses in assay [1] (CATDS: 1.69612830125371E-2) was 90.3 nM; in assay [2] (compound concentrations: 100 nM and 1000 nM (sheet 'Samples'), CATDS: 3.1249349132144801E-2), 18.9 nM; in assay [6] (compound concentrations: 100 nM and 1000 nM (sheet 'Samples'), CATDS: 1.11325754696811E-2), 1010 nM; in assay [7] it was 58.1 nM; in assay [8] (compound concentrations: 100 nM and 1000 nM (sheet 'Samples'), CATDS: 1.55962433330884E-2), 126 nM; in assay [9] (compound concentrations: 100 nM and 1000 nM (sheet 'Samples'), CATDS: 2.4630351484746099E-2) it was 31.2 nM. For the same compound, the potency estimated from few doses in [10] was 788 nM; in assay [11] (compound concentrations: 100 nM and 1000 nM (sheet 'Samples'), CATDS: 1.08459098062964E-2), 1270 nM; in assay [12] (compound concentrations: 100 nM and 1000 nM (sheet 'Samples'), CATDS: 1.07398015427933E-2) it was 1390 nM; in [13] (compound concentrations: 100 nM and 1000 nM (sheet 'Samples'), CATDS: 1.09553659906664E-2) it was 1160 nM.
In the case of `COc1cccc2c(-c3ccncc3)c(-c3ccc(F)cc3)nn12` [GW468513X], the potency estimated from few doses in [14] (compound concentrations: 100 nM and 1000 nM (sheet 'Samples'), CATDS: 4.9718513038834899E-2) is 539 nM; in [5] (CATDS: 0.16592681304069401), 42.8 nM.
As to `CN(c1ccc(NC(=O)NCCN2CCOCC2)cc1)c1ccnc(Nc2ccc(CS(C)(=O)=O)cc2)n1.Cl` [GW830365A], in [6] (compound concentrations: 100 nM and 1000 nM (sheet 'Samples'), CATDS: 8.1167400456920294E-2), the potency estimated from few doses is 384 nM.
As to `CC(=O)N[C@@H](Cc1ccc(OP(=O)(O)O)cc1)C(=O)N[C@H]1CCC(=O)N2CCC[C@@H](C(=O)NCc3ccc(Cl)cc3)N2C1=O` [RO0325308-000], the potency estimated from few doses is 60.3 nM in assay [2] (setting [21]), 71.6 nM in assay [9] (setting [21]) and 1530 nM in assay [3] (setting [21]).
As to `CN(C)CC(O)COc1ccc(Nc2nccc(-c3cnn4nc(N5CCOCC5)ccc34)n2)cc1` (centres unmarked) [GW767488X], the potency estimated from few doses in assay [14] (setting [21]) was 998 nM; in assay [3] (setting [21]), 64.8 nM.
For `CS(=O)(=O)Nc1cccc(-c2ccc3c(NC(=O)C4CC4)n[nH]c3c2)c1` [SB-742864], the potency estimated from few doses in [15] (compound concentrations: 100 nM and 1000 nM (sheet 'Samples'), CATDS: 0.40980617743007602) was 162 nM.
As for `COc1cc(Nc2nccc(N3CCC(NC(=O)c4cccc(NC(C)=O)c4)C3)n2)cc(OC)c1OC` (centres unmarked) [GSK1379754A], the potency estimated from few doses is 372 nM in [3] (compound concentrations: 100 nM and 1000 nM (sheet 'Samples'), CATDS: 0.18683076270721999); 1830 nM in [13] (compound concentrations: 100 nM and 1000 nM (sheet 'Samples'), CATDS: 8.2773531247457094E-2).
For the compound `O=C(O)C(F)(F)F.O=c1[nH]ccc2nc(N[C@@H]3CCNC3)nc(Nc3ccc4c(c3)S(=O)(=O)CC4)c12` [GSK2181306A], the potency estimated from few doses in [6] (compound concentrations: 100 nM and 1000 nM (sheet 'Samples'), CATDS: 8.4552521896549809E-3) was 1530 nM; in [8] (compound concentrations: 100 nM and 1000 nM (sheet 'Samples'), CATDS: 8.6780352700712906E-3), 1380 nM; in assay [16] (CATDS: 1.3422730745161799E-2), 398 nM; in assay [17] (compound concentrations: 100 nM and 1000 nM (sheet 'Samples'), CATDS: 1.1093040316995199E-2), 635 nM; in assay [11] (compound concentrations: 100 nM and 1000 nM (sheet 'Samples'), CATDS: 1.3760463216936501E-2), 376 nM; in [12] (compound concentrations: 100 nM and 1000 nM (sheet 'Samples'), CATDS: 8.7541295114789697E-3), 1330 nM. Moreover, the potency estimated from few doses in [18] (compound concentrations: 100 nM and 1000 nM (sheet 'Samples'), CATDS: 1.32180266874378E-2) is 412 nM; in [19] (CATDS: 9.3639610273777898E-3) it was 1050 nM.
On to `CCn1c(-c2cccnc2O)nc2cnccc21` [SB-736715], for which the potency estimated from few doses is 1280 nM in assay [3] (compound concentrations: 100 nM and 1000 nM (sheet 'Samples'), CATDS: 1.50971530533868E-2); 84.5 nM in assay [15] (compound concentrations: 100 nM and 1000 nM (sheet 'Samples'), CATDS: 9.8292238183885799E-2).
On to `O=C(O)C(F)(F)F.O=C(O)C(F)(F)F.O=c1[nH]ccc2nc(N[C@@H]3CCCNC3)nc(Nc3ccc(S(=O)(=O)N4CCOCC4)cc3)c12.O=c1[nH]ccc2nc(N[C@@H]3CCCNC3)nc(Nc3ccc(S(=O)(=O)N4CCOCC4)cc3)c12` [GSK2177277A], for which the potency estimated from few doses in assay [6] (compound concentrations: 100 nM and 1000 nM (sheet 'Samples'), CATDS: 9.0566947478628902E-3) is 373 nM; in assay [8] (compound concentrations: 100 nM and 1000 nM (sheet 'Samples'), CATDS: 1.0245441654914001E-2), 255 nM; in assay [16] (CATDS: 8.3972230361842193E-3), 481 nM; in [4] (compound concentrations: 100 nM and 1000 nM (sheet 'Samples'), CATDS: 9.6570166700827697E-3) it was 305 nM; in [17] (compound concentrations: 100 nM and 1000 nM (sheet 'Samples'), CATDS: 1.4475960848297199E-2) it was 105 nM; in assay [11] (compound concentrations: 100 nM and 1000 nM (sheet 'Samples'), CATDS: 4.5069810988754302E-2), 13.3 nM. Besides, the potency estimated from few doses in assay [12] (compound concentrations: 100 nM and 1000 nM (sheet 'Samples'), CATDS: 6.8069472857734698E-3) is 1140 nM; in assay [20] (compound concentrations: 100 nM and 1000 nM (sheet 'Samples'), CATDS: 1.4426641074697899E-2), 105 nM; in [18] (compound concentrations: 100 nM and 1000 nM (sheet 'Samples'), CATDS: 8.97994124779509E-3) it was 383 nM; in [19] (CATDS: 8.0041967490872001E-3), 573 nM.
`COc1cc[nH]c1/C=C1\C(=O)Nc2ccc(F)c(C#CC3(O)CCNCC3)c21.Cl` [RO0282986-001]: the potency estimated from few doses in assay [16] (CATDS: 1.26412371427807E-2) is 615 nM; in [17] (compound concentrations: 100 nM and 1000 nM (sheet 'Samples'), CATDS: 1.32977550051059E-2) it was 536 nM; in [19] (CATDS: 1.1263723561624001E-2), 868 nM.
Turning to `CC(C)Oc1ccc2c(-c3ccnc(Nc4ccc(N5CCN(C)CC5)cc4)n3)cnn2n1` [GW696155X], the potency estimated from few doses was 464 nM in assay [3] (setting [21]) and 600 nM in [11] (setting [21]).
Consider `Cl.Cl.NC(CNC(=O)c1cc(Br)c(-c2ccnc3[nH]ccc23)s1)c1ccccc1.NC(CNC(=O)c1cc(Br)c(-c2ccnc3[nH]ccc23)s1)c1ccccc1` (centres unmarked) [GSK1322949A], for which the potency estimated from few doses in assay [8] (compound concentrations: 100 nM and 1000 nM (sheet 'Samples'), CATDS: 4.7345157694920897E-2) is 499 nM; in assay [11] (compound concentrations: 100 nM and 1000 nM (sheet 'Samples'), CATDS: 3.0654913086493301E-2), 1150 nM.
On to `CCn1c(-c2nonc2N)nc2c(C#CC(C)(C)O)nc(O[C@@H](CN)c3ccccc3)cc21.O=C(O)C(F)(F)F` [GSK1007102B], for which the potency estimated from few doses in assay [8] (setting [21]) was 1280 nM; in assay [14] (setting [21]), 21.1 nM; in assay [17] (setting [21]), 173 nM; in assay [12] (setting [21]) it was 1090 nM; in assay [20] (setting [21]), 390 nM; in assay [18] (setting [21]), 1410 nM. The potency estimated from few doses in assay [13] (setting [21]) was 1890 nM.
As for `O=C(O)C(F)(F)F.O=c1[nH]ccc2nc(N[C@@H]3CCNC3)nc(Nc3cc(Cl)cc(Cl)c3)c12` [GSK2188764A], the potency estimated from few doses in assay [8] (setting [21]) was 1870 nM; in [4] (setting [21]), 813 nM; in assay [17] (setting [21]), 535 nM; in [12] (setting [21]), 538 nM; in assay [18] (setting [21]), 905 nM; in assay [13] (setting [21]) it was 1520 nM.
For `Cc1cccc(Nc2nc(N[C@H]3CCNC3)ncc2C(N)=O)c1.Cl` [GSK2197149A], the potency estimated from few doses was 1280 nM in [3] (setting [21]), 1330 nM in assay [4] (setting [21]), 10.5 nM in [15] (setting [21]) and 437 nM in [18] (setting [21]).
`NCC(NC(=O)c1cc(-c2cn[nH]c2)c(-c2ccnc3[nH]ccc23)s1)c1ccccc1.NCC(NC(=O)c1cc(-c2cn[nH]c2)c(-c2ccnc3[nH]ccc23)s1)c1ccccc1.O=C(O)C(F)(F)F.O=C(O)C(F)(F)F` (centres unmarked) [GSK1325775A]: the potency estimated from few doses in [8] (compound concentrations: 100 nM and 1000 nM (sheet 'Samples'), CATDS: 0.23472145831324301) is 29.3 nM; in [14] (compound concentrations: 100 nM and 1000 nM (sheet 'Samples'), CATDS: 4.2305109651231403E-2), 719 nM; in [20] (compound concentrations: 100 nM and 1000 nM (sheet 'Samples'), CATDS: 3.8123557619569197E-2), 949 nM.
For the compound `CN(C)CCNC(=O)Nc1ccc(N(C)c2ccnc(Nc3ccc(CS(C)(=O)=O)cc3)n2)cc1.Cl` [GW830900A], in [6] (setting [21]), the potency estimated from few doses is 387 nM.
